Measured values from a collection of fitness landscapes (doi:10.1016/j.celrep.2020.107928).
Over roughly 81,000 sequences, “one-hybrid fitness for binding parS DNA” has its median near -0.17; the highest 2% begin near 0.51. For the sample, the highest values were picked, then their nearest neighbours and some sequences at random.

B1: Caulobacter ParB omega fusion; a variant is named by its letters at X, in order, B8GW30 (parent)
chain: MESVVVGEPGMSEGRRGLGRGLSALLGEVDAAPAQAPGEQLGGSREAPIEILQRNPDQPRRTFREEDLEDLSNSIREKGVLQPILVRPSPDTAGEYQIVAGERAWRAAQRAGLKTVPIMVRELDDLAVLEIGIIENVQRADLNVLEEALSYKVLMEKFERTQENIAQTIGKSXSHVANXMRLLXLPDEVQSYLVSGELTAXHARAIAAAADPVALAKQIIEGGLSVRETEALARKAPNLSAGKSKGGRPPRVKDTDTQALESDLSSVLGLDVSIDHRGSTGTLTITYATLEQLDDLCNRLTRGI

Variants of: B1
Assay: one-hybrid fitness for binding parS DNA (scaled: cognate 1, non-cognate 0); higher = stronger binding
Conditions: with parS DNA site
Outline: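 Fitness here means the log change in variant-to-wild-type read ratio between plasmids sequenced before and after selection. That scale was set so cognate equals 1 and non-cognate equals 0. The selection was a bacterial one-hybrid screen of Caulobacter ParB libraries, four specificity codons randomised, in E. coli USO carrying a HIS3 reporter with the site 19 bp from the promoter, grown 48 hours at 37°C on M9-minus-histidine with 0.1 mM IPTG and 5 mM 3-AT.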

Variant	one-hybrid fitness for binding parS DNA
LTTC	≤ 0.2
SCLR	≤ 0.2
VNDE	≤ 0.2
FAPS	≤ 0.2
LNVW	≤ 0.2
RNEL	≤ 0.2
RPGY	≤ 0.2
RFDY	0.443
RSYY	0.457
RLYY	0.497
RFRY	0.533
RSDY	0.352
RTGY	0.593
RSRY	0.55
RSGY	0.482
RLRY	0.645
RFYY	0.383
RLDY	0.451
RRGE	≤ 0.2
LRQS	≤ 0.2
LLPK	≤ 0.2
ALSN	≤ 0.2
RTRY	0.828
RTYY	0.49
RIAY	0.484

Variant	one-hybrid fitness for binding parS DNA
RMYY	0.483
RTLY	0.495
RCYY	0.472
RIYY	0.475
RMIY	0.467
RMRY	0.777
RCRY	0.695
RPRY	≤ 0.2
RIRY	0.617
EDER	≤ 0.2
KRAT	≤ 0.2
DYVS	≤ 0.2
MMHG	≤ 0.2
SFLE	≤ 0.2
PRQV	≤ 0.2
RTNY	0.659
RTDY	0.437
RSNY	0.496
DVRM	≤ 0.2
RAWF	0.245
RACR	≤ 0.2
RARR	≤ 0.2
RARK	≤ 0.2
RACK	≤ 0.2
RACC	0.962

Variant	one-hybrid fitness for binding parS DNA
RAHC	0.983
RAWQ	≤ 0.2
RARC	0.921
RAWC	0.927
RAHQ	≤ 0.2
RAHY	0.472
CWYT	≤ 0.2
HLQT	≤ 0.2
YDQM	≤ 0.2
VCTK	≤ 0.2
QSGL	≤ 0.2
IVAE	≤ 0.2
SVEV	≤ 0.2
VAFA	≤ 0.2
TVDW	≤ 0.2
EQMM	≤ 0.2
RALM	0.34
RAQP	≤ 0.2
RALR	≤ 0.2
RAYF	0.264
RASD	≤ 0.2
RAQC	0.987
RASP	≤ 0.2
RAQH	0.211
RALC	0.968

Variant	one-hybrid fitness for binding parS DNA
RAYC	0.99
RAYK	≤ 0.2
RASC	0.973
WCQR	≤ 0.2
CHEL	≤ 0.2
DWAG	≤ 0.2
PWPN	≤ 0.2
IYAV	≤ 0.2
YPAT	≤ 0.2
WGPT	≤ 0.2
KAKV	≤ 0.2
PNIE	≤ 0.2
TVLI	≤ 0.2
CNIV	≤ 0.2
KLAN	≤ 0.2
DLHL	≤ 0.2
LCNK	≤ 0.2
PFMG	≤ 0.2
SAPW	≤ 0.2
DGTW	≤ 0.2
RSMT	0.813
RKMY	0.386
RGMT	0.457
RTMQ	0.208
RTMF	0.245

Variant	one-hybrid fitness for binding parS DNA
RKMT	0.824
RKMF	≤ 0.2
RRMQ	≤ 0.2
RRMT	0.6
RRMF	≤ 0.2
RDMT	≤ 0.2
RTMT	0.935
AQDS	≤ 0.2
QQQY	≤ 0.2
PPNS	≤ 0.2
GHCG	≤ 0.2
VYPW	≤ 0.2
TWKG	≤ 0.2
RLMT	0.955
RFMF	0.245
DFMT	≤ 0.2
RLMQ	≤ 0.2
RIMK	≤ 0.2
RFMT	0.754
RIMT	0.878
REMT	≤ 0.2
RCMT	0.921
RIMF	0.247
RPMT	≤ 0.2
RLMK	≤ 0.2

Variant	one-hybrid fitness for binding parS DNA
FHRK	≤ 0.2
ACEY	≤ 0.2
KYCS	≤ 0.2
TTLF	≤ 0.2
SFCW	≤ 0.2
HHQT	≤ 0.2
SRMA	≤ 0.2
QDSQ	≤ 0.2
KLPC	≤ 0.2
IKAG	≤ 0.2
HGIV	≤ 0.2
RMMF	0.247
RAMP	≤ 0.2
RHML	≤ 0.2
RAMT	0.878
RMMT	0.874
RHMR	≤ 0.2
RAMN	0.41
RMMK	≤ 0.2
RHMT	0.87
MMTS	≤ 0.2
SEPR	≤ 0.2
ENLY	≤ 0.2
PAVK	≤ 0.2
IFRK	≤ 0.2

Variant	one-hybrid fitness for binding parS DNA
PDML	≤ 0.2
THSD	≤ 0.2
RTQP	≤ 0.2
RTCC	0.959
RTDK	≤ 0.2
RTDC	0.887
RTQN	0.442
RTDQ	≤ 0.2
RTQC	0.974
RTWR	0.207
RTCN	0.451
RTCD	≤ 0.2
RTWM	0.381
RTWC	0.985
QNHE	≤ 0.2
TINS	≤ 0.2
DDHK	≤ 0.2
RPGE	≤ 0.2
IIHE	≤ 0.2
QARI	≤ 0.2
RTHR	≤ 0.2
NTRC	≤ 0.2
RTRC	0.826
RTNM	0.301
RTHF	0.277

Variant	one-hybrid fitness for binding parS DNA
RTNC	0.914
RTGK	≤ 0.2
RTRR	≤ 0.2
RTGC	0.955
RTNP	≤ 0.2
RTGQ	≤ 0.2
RTHC	0.978
TEQT	≤ 0.2
PSDC	≤ 0.2
TTIK	≤ 0.2
QTTK	≤ 0.2
EMYT	≤ 0.2
YMPG	≤ 0.2
QGVI	≤ 0.2
THDM	≤ 0.2
QTRR	≤ 0.2
WHQG	≤ 0.2
HQDG	≤ 0.2
SMLR	≤ 0.2
LTRA	≤ 0.2
